From PubChem BioAssay AID485344 (National Center for Advancing Translational Sciences (NCATS), 2010)
Several values for one entry are separate records, joined by “and”; a condition that tells them apart may be missing. Identical values can stand only once. Out of some 340,000 compounds screened, about 6,900 (2%) were called active. Rule as the data show it: active = inhibition above about 30%; inactive = below that, where a call was filed. Many of the other results were omitted from the sample, so actives are more common in it than they were. Some structures have more than one record in an assay (separate samples or runs), and their calls can disagree.

Target: D(2) dopamine receptor (Homo sapiens) (UniProt P14416)
Assay: HTS Assay for Allosteric Antagonists of the Human D2 Dopamine Receptor: Primary Screen for Antagonists; also: 0% is about no effect
Details: HEK293 TREx D2 cells, calcium flux, dopamine EC80; at 10 µM; stronger effect = higher value
Method in brief: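 Overnight-induced (tetracycline, 30 C) HEK293 T-REx cells carrying force-coupled D2 receive a no-wash calcium dye, then compound, then EC80 dopamine at 180 s; signals are read kinetically throughout.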

Chain of D(2) dopamine receptor (Homo sapiens) (P14416 whole entry, looked up): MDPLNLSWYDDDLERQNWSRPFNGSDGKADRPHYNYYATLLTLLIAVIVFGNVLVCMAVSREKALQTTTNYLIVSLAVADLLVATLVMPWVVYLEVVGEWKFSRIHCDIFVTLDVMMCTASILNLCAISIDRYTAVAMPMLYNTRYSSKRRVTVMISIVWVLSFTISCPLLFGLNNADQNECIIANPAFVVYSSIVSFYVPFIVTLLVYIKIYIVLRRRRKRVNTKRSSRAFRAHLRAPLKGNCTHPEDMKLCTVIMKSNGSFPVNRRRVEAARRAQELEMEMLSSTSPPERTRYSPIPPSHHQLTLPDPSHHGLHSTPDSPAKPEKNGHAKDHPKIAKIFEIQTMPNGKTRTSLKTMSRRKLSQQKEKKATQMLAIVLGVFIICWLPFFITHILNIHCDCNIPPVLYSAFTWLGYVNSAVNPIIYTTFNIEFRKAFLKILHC

inhibition, active:
Cc1cc(C(=O)NC2CCN(Cc3ccccc3)CC2)n[nH]1 74.1%, Cc1noc(C)c1C(=O)NCC1COc2ccccc2O1 (stereo not given) 42%, Cc1ccc(S(=O)(=O)N(CC(O)CN2C(=O)NC(C)(C)C2=O)c2cccc([N+](=O)[O-])c2)cc1 (stereo not given) 30.4%, c1nc(COc2nsnc2N2CCOCC2)cs1 36.2%, COc1ccc(NC(=O)NC2CC3CCCC(C2)N3Cc2ccccc2)cc1 (stereo not given) 46%, Cc1c(C(=O)Nc2cccc(-c3nnc4n3CCCCC4)c2)oc2ccccc12 60%, O=C(Nc1ccccc1)Nc1nc2ccccc2s1 38.1%, COc1ccccc1/C=C/CN1CCC(CO)(Cc2ccccc2)CC1 53.2%, Cc1cccc(C(=O)NNC(=O)CSc2nnc(C(C)C)n2C)c1 41.8%, Cc1cc(C)nc(NC(=O)C(C)N2C(=O)c3ccccc3C2=O)n1 (stereo not given) 35.4%, O=C(Nc1cccc(-c2cscn2)c1)C1CCN(Cc2ccsc2)CC1 48.1%, CCO[C@H]1OC(C(=O)N2CCCCCCC2)=C[C@@H](c2ccc(C(F)(F)F)cc2)[C@@H]1CCCO 30.3%, O=C(COc1ccc(Br)cc1F)NC1CCN(Cc2ccccc2)CC1 52.9%, Clc1ccccc1CSc1nnc(-c2ccco2)c(-c2ccco2)n1 34.6%, CCc1ccc(CNC(=O)C2CCCN(c3nc4ccccc4o3)C2)cc1 (stereo not given) 39.6%, CCn1c(=O)cc(OCC(=O)NCCCN2CCN(c3cccc(Cl)c3)CC2)c2ccccc21 78.9%, O=C(CC1(O)C(=O)N(CN2CCOCC2)c2ccccc21)c1ccccc1 (stereo not given) 30.3%

inhibition, inactive:
CCCn1nc(C(=O)NNC(=O)CCOc2ccccc2OCC)c2ccccc2c1=O 17.8%, COc1ccc(C(C)(C)C)cc1NC(=O)CCN1C(=O)C2CCCCC2C1=O (stereo not given) 11.5%, Cn1c(N)c(C(=O)COC(=O)/C=C/c2cccc(C(F)(F)F)c2)c(=O)n(C)c1=O -16.8%, CCOc1ccccc1C1NC(=O)NC(C)=C1C(=O)OCc1ccco1 (stereo not given) -14.9%, COc1cccc(CNC(=O)COC(=O)CN2C(=O)NC3(CCCCC3C)C2=O)c1 (stereo not given) 4.18%, COc1ccc(-c2c(-c3cc(OC)cc(OC)c3)n(C)c3ccc(-c4ccn[nH]4)cc23)cc1 -12.7%, Cc1ccc2nc(-c3ccncc3)cc(C(=O)Nc3ccncc3)c2c1 -15.6%, CCOC(=O)CNC(=O)CSc1nnc(-c2cccc(OC)c2)n1CC -19.1%, CCOc1ncccc1C(=O)OCC(=O)Nc1cccc(S(=O)(=O)N2CCCCCC2)c1 -2.34%, CCCCCCOc1ccc(OC(=O)c2cccnc2)cc1 3.26%, Cc1cc(Br)ccc1NC(=O)CN(C)C(=O)CN1C(=O)NC2(CCCC2)C1=O 7.4%, O=C(COc1ccccc1Cl)N1N=C(c2cccs2)CC1c1ccco1 (stereo not given) 5.49%, Cc1cc(C(=O)COc2ccccc2Cl)c(C)n1C1CC1 -29.6%, O=C(CSc1nc(C2CC2)nc2ccccc12)Nc1cccc(O)c1 6.46%, O=S(=O)(c1ccc(Br)cc1)c1nc(-c2ccccc2)oc1NCc1cccnc1 9.02%, CCOC(=O)c1ccc(NC(=O)C2CC(=O)Nc3nc4ccccc4n32)cc1 (stereo not given) -12.3%, COc1ccc2cc(C3=CC(=O)C[C@H](c4ccc5c(c4)OCO5)C3)ccc2c1 13.1%, CCN(C(=O)COC(=O)c1c(C)nn(-c2ccccc2)c1Cl)c1c(N)n(Cc2ccccc2)c(=O)[nH]c1=O -3.1%, COc1ccc(OC)c(CN2CCN(C(=O)CNC(=O)c3cc(C)cc(C)c3)CC2)c1 -4.53%, Cc1ccc2nnn(Cc3cccc(C(C)(C)C)c3O)c2c1 6.04%, C=CCN1C(=O)c2ccc(C(=O)N3CCC(C(=O)OCC)CC3)cc2C1=O 2.03%, COC(=O)c1ccc(COC(=O)CNC(=O)c2cccc(OC)c2)o1 -4.34%, Cc1nnsc1C(=O)N/N=C/c1ccccc1Cl -8.27%, CCc1ccc(N2CC(C(=O)N3CCCCCC3)CC2=O)cc1 (stereo not given) -11.6%, COc1ccc(-c2cc(=O)c3c(O)cc(O[C@@H]4O[C@H](CO[C@@H]5O[C@@H](C)[C@H](O)[C@@H](O)[C@H]5O)[C@@H](O)[C@H](O)[C@H]4O)cc3o2)cc1O 3.3%, Cc1ccc(CN2CC(C(=O)NNC(=O)Cn3ccc(C(F)(F)F)n3)CC2=O)cc1 (stereo not given) 9.85%, CS(=O)(=O)c1ccc2nc(NC(=O)CN3CCCCCC3)sc2c1 -16.3%, CCN(CC(=O)Nc1ccc(OC)cc1)C(=O)c1ccc(=O)n(Cc2ccccc2)n1 7.28%, Cc1c(NC(=O)C(C)Oc2cccc(Cl)c2)c(=O)n(-c2ccccc2)n1C (stereo not given) -1.16%, O=C(Nc1ccccc1)N1CCN(Cc2ccccc2)CC1 13.1%, O=S(=O)(c1ccccc1)N1CCC(c2ccccc2)CC1 0.0462%, CSc1ccccc1NC(=O)COC(=O)CCCOc1ccc(C)cc1 5.07%, COc1cccc(CNC(=O)CCC2CCCN(C(=O)c3ccoc3C)C2)c1 (stereo not given) -10.4%, O=C(C1Cc2ccccc2CN1C(=O)c1ccco1)N1CCN(c2ccccc2)CC1 (stereo not given) -4.55%, O=C(CSc1nc2ccccc2[nH]1)N/N=C/C=C\c1ccccc1[N+](=O)[O-] -1.1%, O=C(CSc1nnc(Nc2ccccc2F)s1)NC1CCCC1 12.9%, Cc1ccc(CNC(=O)c2cccc3c2C(=O)c2ccc(N4CCC(C)CC4)cc2S3(=O)=O)cc1 -2.45%, CCOC(=O)N1CCN(C(=O)CSc2nc(=O)n3cccc(C)c3n2)CC1 -1.99%, CCN(CC(=O)Nc1cc(Cl)ccc1C)C(=O)Cn1c(=O)cnc2ccccc21 17.9%, COc1cc(OC)c(C(=O)OCC(=O)N2CC(=O)Nc3ccccc32)cc1OC -2.09%, COC(=O)[C@@H](NC(=O)Nc1cc(Cl)ccc1C)C(C)C 18.4%, COc1ccccc1N1CC(C(=O)NCCN2C(=O)S/C(=C\c3cccnc3)C2=O)CC1=O (stereo not given) 4.67%, Cc1cc(NC(=O)c2cnn3cccnc23)n(-c2ccccc2)n1 5.9%, Cc1ccc(C(=O)OC(C)CN2CCOCC2)cc1 (stereo not given) 12.8%, CCC(CC)C(=O)N1CCN(c2cccc(C)c2C)CC1 -16.7%, COc1ccccc1N1CCN(CCCCOc2ccc(F)cc2)CC1 1.05%, Cc1n[nH]c(=O)c2c(NC(=O)CSc3ccccc3F)oc(C)c12 0.909%, CCCCN(C(=O)c1nn(C)c(=O)c2ccccc12)c1c(N)n(CCC)c(=O)[nH]c1=O -7.93%, CN1CCN(c2ccc(NC(=O)c3ccc4c(c3)OCCO4)cc2Cl)CC1 -3.57%, CC1CCN(c2ccc([N+](=O)[O-])c(SCCO)c2)CC1 -11.8%, Cc1ccc(OCCCC(=O)Nc2ccc3c(c2)OCCO3)cc1 -2.09%, CC(=O)Nc1ccc(S(=O)(=O)N(CCc2ccccc2)CC(=O)N/N=C/c2ccc(C(=O)O)cc2)cc1 10.8%, Cc1onc(C(=O)NN)c1-c1csc(COc2ccccc2)n1 20.6%, Cn1c(-c2ccc(C(F)(F)F)cc2)cc2onc(-c3ccccc3)c2c1=O 8.4%, Cc1ccc(OCCNC(=O)CCNS(=O)(=O)c2ccc(Br)cc2)cc1 23.7%, CN(C(=O)COC(=O)c1ccc(Br)o1)c1c(N)n(Cc2ccccc2)c(=O)[nH]c1=O 1.2%, COc1ccccc1S(=O)(=O)NCc1ccc(C(=O)N(C)Cc2ccc(F)cc2)cc1 -9.99%, Cc1ccc(/C=N/NC(=S)Nc2cccc(S(=O)(=O)N(C)C)c2)o1 -10.5%, C=CCN1C(=O)C(O)(CC(=O)c2ccc(Cl)cc2)c2ccccc21 (stereo not given) 0.63%, COc1ccc(C)cc1NC(=O)CSc1nnc2ccc(-c3ccccn3)nn12 24.5%, CSc1ccc(CCNC(=O)CS(=O)(=O)Cc2nc(-c3ccccc3F)oc2C)cc1 -16.4%, CCOC(=O)COc1cc(O)c2c(=O)cc(-c3ccccc3)oc2c1 3.55%, CN(C)C(=O)N=NC(=O)N(C)C 6.75%, Cc1ccc(S(=O)(=O)NCCC(=O)NNC(=O)C2COc3ccccc3O2)cc1 (stereo not given) -0.636%, COc1ccc(C2=NN(C(=O)CSc3nc(=O)n4ccc(C)cc4n3)C(c3ccc(C)cc3)C2)cc1 (stereo not given) -6.53%, C/C(=N/NC(=O)c1ccc(NC(=O)c2ccc(F)cc2)cc1)c1ccccc1 14.8%, Cc1ccc(NC(=S)N(CCCN2CCCC2)Cc2cccn2Cc2ccc(Cl)cc2)cc1 3.46%, CC(C)(C)OC(=O)Nc1ccc([C@@H](NC(=O)OC(C)(C)C)C(=O)OC(C)(C)C)cc1 5.44%, Cc1ccc(CN2CCN(Cc3cn(C)nc3-c3ccccc3)CC2CCO)o1 (stereo not given) 9.07%, CCOC(=O)N1CCN(C(=O)C2CCN(S(=O)(=O)c3cc(Cl)ccc3OCC)CC2)CC1 -9.59%, O=C1CN(C(=O)CN2C(=O)NC3(CCCCC3)C2=O)c2ccccc2N1 3.68%, NS(=O)(=O)c1ccc(NC(=O)COC(=O)CCc2c[nH]c3ccccc23)cc1 2.49%

inhibition, 6.19% (inactive) and 47.1% (active):
CC(C)c1ccc2c(c1)c(SC(C)(C)C)c(CC(C)(C)C(=O)O)n2Cc1ccc(Cl)cc1
